Screening results (PubChem BioAssay)
Compounds with a hit are over-represented: about 2.4% of the library has one in this group of screens.
M1 ag parental – counter-screen for M1 agonists: effect in parental CHO-K1 cells; Fluo-8 calcium fluorescence; scaled to maximal ATP response, vehicle zero; activation, % at 3 µM; 0.48% of 360,000 active; in the data active = activation above about 15%;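 also: untransfected CHO-K1 host cells lacking M1 receptor as counterscreen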
CHO-K1 Ca PAM – nonselective calcium activators in parental CHO-K1 cells, primary screen, counter-screen for M1 PAM project, cell-based, Fluo-8 calcium fluorescence, full deck, 1536-well; ATP EC20; 0% at ATP EC20, 100% at ATP max; activation, % at 3 µM; 0.02% of 360,000 active; AID 602247, 2012;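 active = activation above the run cutoff, the mean activation of all test compounds plus 3 SD, cut at about 40% in these data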;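 also: peak over basal fluorescence ratio in a 140 s read after ATP addition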
M1 antag – human M1 muscarinic receptor antagonists, primary screen, CHO-K1 cells, Fluo-8 calcium fluorescence, 1536-well; inhibition, % at 3 µM; 1.3% of 360,000 active; CHO-K1 hM1, ACh EC80 antagonist; AID 588852, 2011; Muscarinic acetylcholine receptor M1 (Homo sapiens), P11229;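 active = percent inhibition above its own plate's cutoff, namely the mean of that plate's compound wells plus 3 SD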;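 also: peak over basal fluorescence ratio during 140 s after agonist addition; 0% = ACh EC80 plus DMSO and 100% = DMSO alone without agonist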
Target sequence (P11229 whole entry, looked up): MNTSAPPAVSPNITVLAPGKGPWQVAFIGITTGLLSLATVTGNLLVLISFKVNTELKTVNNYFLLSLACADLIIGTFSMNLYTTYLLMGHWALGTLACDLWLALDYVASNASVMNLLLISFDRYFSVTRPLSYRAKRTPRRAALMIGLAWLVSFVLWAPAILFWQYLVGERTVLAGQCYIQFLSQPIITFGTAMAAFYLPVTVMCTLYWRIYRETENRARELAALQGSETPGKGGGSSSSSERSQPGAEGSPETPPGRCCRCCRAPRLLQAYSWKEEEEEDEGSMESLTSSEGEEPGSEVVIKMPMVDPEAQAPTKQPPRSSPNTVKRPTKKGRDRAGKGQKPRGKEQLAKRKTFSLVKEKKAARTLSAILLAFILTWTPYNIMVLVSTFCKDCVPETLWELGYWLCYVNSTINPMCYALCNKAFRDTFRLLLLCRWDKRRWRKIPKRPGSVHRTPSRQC
CHRM1 agonist – human M1 muscarinic receptor agonists, primary screen, Fluo-8 calcium fluorescence, CHO-K1 cells, HTS; CHO-K1 hM1, agonist mode; 0% DMSO, 100% acetylcholine EC100; activation, % at 3 µM; 0.33% of 360,000 active; AID 588814, 2011;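 active = activation above the run's mean compound activation plus 3 SD, cut at about 16% in these data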;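 also: peak over basal fluorescence ratio within a 140 s kinetic read after compound addition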
CHO-K1 Ca antag – nonselective inhibitor or artifact in parental CHO-K1 cells; 0.6% of 360,000 active; ATP-induced calcium, Fluo-8 fluorescence; inhibition, % at 3 µM;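 active = inhibition above a per-plate cutoff, the plate's mean sample inhibition plus 3 SD, cut at about 24% in these data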;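 also: 0% = DMSO plus EC80 ATP and 100% = DMSO alone without ATP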
CHRM1 PAM – human M1 muscarinic receptor positive allosteric modulators, primary screen, CHO-K1 cells, Fluo-8 calcium fluorescence, 1536-well | Muscarinic acetylcholine receptor M1 (Homo sapiens), P11229 | CHO-K1 hM1, ACh EC20; 0% = ACh EC20, 100% = maximal ACh | activation, % at 3 µM | 0.088% of 360,000 active; in the data active = activation above about 19%, passing the limit was not always enough
Active calls of the source: *.

O=C1COc2ccc(S(=O)(=O)CCC(=O)N3CCN(c4cccc(C(F)(F)F)c4)CC3)cc2N1 was read as M1 ag parental 17.0*, CHO-K1 Ca PAM 7.1, M1 antag 31.9, CHRM1 agonist 2.7, CHO-K1 Ca antag 17.2 and CHRM1 PAM -8.9.
Screening COc1ccc(S(=O)(=O)N2CCCCC2)cc1NC(=O)CN(Cc1ccco1)Cc1ccco1 returned M1 ag parental 9.8, CHO-K1 Ca PAM -1.9, M1 antag 44.0*, CHRM1 agonist 7.1, CHO-K1 Ca antag 2.7 and CHRM1 PAM -20.3.
Screening C=CCn1c(=O)c(C(=O)Nc2cccnc2)c(O)c2ccccc21 returned M1 ag parental 0.2, CHO-K1 Ca PAM 10.7, M1 antag -6.3, CHRM1 agonist -1.9, CHO-K1 Ca antag -2.6 and CHRM1 PAM 2.7.
`COc1cc(C(=O)NCc2cc3ccccc3n2C)cc(OC)c1OC` gave M1 ag parental 16.4*, CHO-K1 Ca PAM -11.3, M1 antag -3.1, CHRM1 agonist -2.5, CHO-K1 Ca antag 15.9 and CHRM1 PAM -0.9.
N#CCc1ccc(OC(=O)c2cnccc2C(F)(F)F)cc1 was read as M1 ag parental 1.1, CHO-K1 Ca PAM 12.0, M1 antag 0.5, CHRM1 agonist -3.7, CHO-K1 Ca antag -5.5 and CHRM1 PAM 6.1.
O=[N+]([O-])c1ccc2nc(NCCCO)nc(-c3ccccc3)c2c1 was read as M1 ag parental 0.2, CHO-K1 Ca PAM -0.3, M1 antag -12.2, CHRM1 agonist -4.9, CHO-K1 Ca antag 0.9 and CHRM1 PAM 7.2.
For COc1cccc(NS(=O)(=O)c2ccc(-n3cccn3)cc2)c1 the results were M1 ag parental 16.2*, CHO-K1 Ca PAM -0.4, M1 antag 43.9*, CHRM1 agonist 3.7, CHO-K1 Ca antag 12.2 and CHRM1 PAM -17.5.
CCN(CC(=O)Nc1ccc2c(c1)OCCO2)C(=O)/C=C/c1ccc(OC)cc1OC was read as M1 ag parental 1.6, CHO-K1 Ca PAM -7.9, M1 antag 2.4, CHRM1 agonist -4.1, CHO-K1 Ca antag 3.9 and CHRM1 PAM 2.7.
Screening COc1ccc(C(=O)Nc2ccc3ccccc3c2)cc1 returned M1 ag parental 0.8, CHO-K1 Ca PAM 15.7, M1 antag -6.0, CHRM1 agonist -4.5, CHO-K1 Ca antag -5.1 and CHRM1 PAM 8.9.
For CCOC(=O)C1(C)CCN1C(=O)c1ccc2c(c1)CCO2 (stereo unspecified) the results were M1 ag parental 0.1, CHO-K1 Ca PAM -12.8, M1 antag 7.5, CHRM1 agonist -3.8, CHO-K1 Ca antag 2.1 and CHRM1 PAM -6.3.
`O=C1OC(c2ccccc2)=N/C1=C/c1cccc(OC(=O)c2cccs2)c1` gave M1 ag parental 2.0, CHO-K1 Ca PAM 7.0, M1 antag -14.6, CHRM1 agonist -1.6, CHO-K1 Ca antag 42.8* and CHRM1 PAM 1.8.
CCC1(c2ccc(F)cc2)NC(=O)N(CC(=O)Nc2ccccc2C)C1=O (stereo unspecified) was read as M1 ag parental 16.2*, CHO-K1 Ca PAM 26.0, M1 antag 11.1, CHRM1 agonist 12.2, CHO-K1 Ca antag -12.3 and CHRM1 PAM -2.8.
For CCOC(=O)c1c(NC(=S)Nc2ccc(C)cc2)sc2c1CCC2 the results were M1 ag parental 0.3, CHO-K1 Ca PAM -0.1, M1 antag 5.2, CHRM1 agonist 0.4, CHO-K1 Ca antag -12.7 and CHRM1 PAM -5.7.
Screening CCN(CC)C(=O)Oc1ccc(Cl)c2cccnc12 returned M1 ag parental -0.7, CHO-K1 Ca PAM 3.5, M1 antag 2.0, CHRM1 agonist -2.9, CHO-K1 Ca antag -9.4 and CHRM1 PAM 3.6.
CCOC(=O)c1cc(-c2cccc(O)c2)oc1C was read as M1 ag parental 1.4, CHO-K1 Ca PAM 8.6 and CHO-K1 Ca antag -9.4.
CCOc1cc(C2C(C(C)=O)=C(C)Nc3ncnn32)ccc1O (stereo unspecified) was read as M1 ag parental 1.2, CHO-K1 Ca PAM 8.3, M1 antag 1.8, CHRM1 agonist -6.3, CHO-K1 Ca antag -12.0 and CHRM1 PAM -1.6.
`C=CCc1cccc(/C=N/NC(=O)c2ccccc2Br)c1O` gave M1 ag parental 1.4, CHO-K1 Ca PAM 44.2*, M1 antag -2.6, CHRM1 agonist -8.3, CHO-K1 Ca antag -16.4 and CHRM1 PAM 10.2.
Screening Cc1cnccc1CN(C)C(=O)CC1C(=O)NCCN1CC1CCCCC1 (stereo unspecified) returned M1 ag parental 0.2, CHO-K1 Ca PAM -19.6, M1 antag -3.0, CHRM1 agonist -5.9, CHO-K1 Ca antag -0.4 and CHRM1 PAM 4.1.
Screening CCCN1C(=O)/C(=C/c2ccc(OCC(=O)OCC)cc2)NC1=S returned M1 ag parental 10.6, CHO-K1 Ca PAM 21.1, M1 antag -4.3, CHRM1 agonist 1.9, CHO-K1 Ca antag -10.5 and CHRM1 PAM 3.9.
`O=C(Nc1ccccc1)c1cc(C2CCCN(C(=O)CCc3ccccc3)C2)on1` (stereo unspecified) gave M1 ag parental 1.5, CHO-K1 Ca PAM 12.2, M1 antag -12.2, CHRM1 agonist -4.3, CHO-K1 Ca antag -5.7 and CHRM1 PAM 0.3.
Screening CCOC(=O)Nc1ccc2c(c1)N(C(=O)CN(CC)CC)c1ccccc1C=C2 returned M1 ag parental 0.1, CHO-K1 Ca PAM -0.3, M1 antag 72.4*, CHRM1 agonist -15.2, CHO-K1 Ca antag -5.2 and CHRM1 PAM -35.3.
For O=c1c2cc(N3CCOCC3)ccc2[nH]c(=S)n1CCCN1CCCCCC1 the results were M1 ag parental -0.1, CHO-K1 Ca PAM 10.5, M1 antag 22.9*, CHRM1 agonist -6.4, CHO-K1 Ca antag -1.7 and CHRM1 PAM -24.1.
Cc1cc(=O)oc2cc(OCC(=O)OCC(=O)NC(=O)NC(C)C)ccc12 was read as M1 ag parental 0.2, CHO-K1 Ca PAM -17.8, M1 antag 11.3, CHRM1 agonist -2.1, CHO-K1 Ca antag 9.9 and CHRM1 PAM -3.8.
CC(C)Cn1c(N)c(C(=O)COC(=O)c2ccc(O)cc2)c(=O)n(C)c1=O was read as M1 ag parental 4.0, CHO-K1 Ca PAM 5.5, M1 antag -3.9, CHRM1 agonist -1.5, CHO-K1 Ca antag -6.2 and CHRM1 PAM 6.6.
Screening COc1ccc(CNC(=O)[C@@H]2CC=C[C@@H]3CCN(Cc4ccc(Cl)c(Cl)c4)C(=O)[C@@H]32)cc1 returned M1 ag parental 0.0, CHO-K1 Ca PAM -0.3, M1 antag -4.4, CHRM1 agonist -2.1, CHO-K1 Ca antag -6.0 and CHRM1 PAM 10.1.
`Cc1cc(/C=C2/SC(=O)NC2=O)c(C)n1-c1ccc(N2CCOCC2)cc1` gave M1 ag parental 12.2, CHO-K1 Ca PAM 34.7, M1 antag -2.7, CHRM1 agonist 19.9*, CHO-K1 Ca antag -9.0 and CHRM1 PAM 1.5.
